HPGD inh = qHTS Assay for Inhibitors of HPGD (15-Hydroxyprostaglandin Dehydrogenase) | Potency, µM, without a hit: at the highest dose activity change, negative = inhibition, actives largely listed as inhibitors | purified HPGD, NADH fluorescence kinetic, PGE2 substrate | actives 4.3% (n = 150,000); active means well fitted inhibition curve with a large enough effect, not every such curve was filed as active; inconclusive means small, poorly fitted or top-dose-only effect, or another doubt; inactive means no such curve, though single readings can be large or run the other way; further: potency means the concentration at half of the fitted maximal effect
Target sequence (P15428 whole entry, looked up): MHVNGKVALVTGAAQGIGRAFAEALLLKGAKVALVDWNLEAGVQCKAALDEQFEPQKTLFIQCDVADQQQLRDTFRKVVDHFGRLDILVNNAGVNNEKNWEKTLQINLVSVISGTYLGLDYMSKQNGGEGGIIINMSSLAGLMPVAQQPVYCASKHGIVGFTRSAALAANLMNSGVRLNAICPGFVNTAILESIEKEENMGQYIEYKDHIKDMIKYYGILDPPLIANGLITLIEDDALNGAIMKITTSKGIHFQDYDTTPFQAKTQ
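20 nM HPGD preincubated 15 min at room temperature with compound in 50 mM Tris-HCl pH 8, 0.01% Tween 20. Started with 1 mM NAD+ and 30 uM prostaglandin E2; NADH fluorescence (360/450 nm) read 5 times over 30-s intervals, last minus first.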
IMPase Li inh = qHTS Assay for Identifying the Cell-Membrane Permeable IMPase Inhibitors: Potentiation with Lithium. Potency, µM (doses to about 59.4 µM), for inactives: at the top dose activity, negative = IMPase inhibition, usual class: inhibitors. actives 0.35% (n = 210,000). CHO-M1 cells, IP1 TR-FRET (IP-One), carbachol + lithium;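 further: IP1 builds up when IMPase is blocked and the TR-FRET signal falls; potency means the concentration at half of the fitted maximal effect; plate controls were basal vehicle for no effect and high inhibitor control for full effect; nearly all actives have a fitted effect of over 50% in size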
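CHO cells stably expressing M1 receptor (2000/well, cultured 16–30 h) treated 30 min at 37C with compound plus low lithium. Cytosolic IP1 by TR-FRET (665/620 ratio and 620 channel) after 10 min lysis; AC50 by Hill fit.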
12-hLO inh = qHTS Assay for Inhibitors of 12-hLO (12-human lipoxygenase); Polyunsaturated fatty acid lipoxygenase ALOX12 (Homo sapiens), P18054; purified 12-hLO, xylenol orange hydroperoxide absorbance; Potency, µM (doses to about 57.1 µM), for the others: at the highest dose activity change, negative = inhibition, hits mostly inhibitors; actives 0.12% (n = 150,000); AID 1452, 2008; further: potency means the concentration at half of the fitted maximal effect; nearly all actives have a fitted effect of over 55% in size
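150 nM 12hLO, 25 mM Hepes pH 7.0 + 0.01% Triton X-100; cpd preinc 15 min RT; 40 uM arachidonic acid, 30 min RT; Fe-XO 30 min; A573/A405 ratio as read-out.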
PNC inhibitor = High Content Assay for Compounds that inhibit the Assembly of the Perinucleolar Compartment; PC3M PTB-GFP, PNC prevalence imaging, 16 h; hits give low values; activity change (PNC), negative = inhibition, % at 10 µM; actives 3.1% (n = 140,000); AID 2417, 2010;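 active means readout at or below -70, meaning at least 70% loss of cells showing the perinucleolar compartment, a nuclear body marking cancer cells; inconclusive means readout between -30 and a set limit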;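 further: plate controls were DMSO wells for no effect and camptothecin positive control wells for full effect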
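Compounds are pinned in duplicate onto adhered PC3M cells stably expressing GFP-tagged PTB and incubated 16 h at 37 C. Cells are then fixed, nuclei stained with Hoechst, and PNC-positive cells counted.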
15-hLO-2 inh = qHTS Assay for Inhibitors of 15-hLO-2 (15-human lipoxygenase 2). purified 15hLO-2, xylenol orange hydroperoxide absorbance. Potency, µM (highest dose often 57.1 µM), for the others: top-dose activity change, negative = inhibition, most hits filed as inhibitors. actives 0.56% (n = 110,000); further: potency means the concentration at half of the fitted maximal effect; nearly all actives have a fitted effect of over 60% in size
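Screening format was qHTS against 50 nM purified 15hLO-2 in Hepes pH 7.5 with detergent. Activity follows hydroperoxide formation from 45 uM arachidonic acid, measured as 573:405 nm absorbance ratio of the ferric-xylenol orange complex.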
IMPase cell inh = qHTS Assay for Identifying the Cell-Membrane Permeable IMPase Inhibitors; CHO-M1 cells, IP1 accumulation, HTRF TR-FRET ratio; inhibition (IP1 accumulation), % at 46.1 µM; 120,000 tested, under 10 active; AID 901, 2007; active means well fitted curve in the direction sought with a large enough effect in the signal ratio, not every such curve was filed as active; inconclusive means small, poorly fitted or top-dose-only effect, or a change in a side signal; inactive means no such curve, though single readings can be large or run the other way; the % refers to the signal ratio;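 further: cells stimulated with carbachol in lithium chloride buffer; plate controls were DMSO basal wells for no effect and reference inhibitor wells for full effect; higher means more IMPase inhibition seen as more IP1 and lower FRET ratio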
Target sequence (P97697 whole entry, looked up): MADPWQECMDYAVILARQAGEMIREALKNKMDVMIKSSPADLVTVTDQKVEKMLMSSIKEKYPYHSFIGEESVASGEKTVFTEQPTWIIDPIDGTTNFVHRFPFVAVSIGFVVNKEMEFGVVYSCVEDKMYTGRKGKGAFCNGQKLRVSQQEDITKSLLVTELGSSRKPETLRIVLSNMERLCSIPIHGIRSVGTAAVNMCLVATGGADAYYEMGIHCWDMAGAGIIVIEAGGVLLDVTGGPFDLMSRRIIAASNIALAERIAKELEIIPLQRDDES
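Cellular IMPase inhibition is scored as a rise in cytosolic IP1, detected by competitive TR-FRET between d2-labelled IP1 and a europium anti-IP1 antibody. M1-expressing CHO cells were stimulated with carbachol for 30 min at 37C, with lithium (50 mM LiCl) present in the buffer.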
An asterisk follows results filed as active; ? = inconclusive; / = no result shown; [ ] = another dose, or the depositor's remark. Most compounds without a hit are left out; they make up all but 5.3% or so of the library. Unless noted, the call rests on the fitted dose curve; in most records, active means well fitted curve in the direction sought with a large enough effect; inconclusive means small, poorly fitted or top-dose-only effect, or another doubt; inactive means no such curve, though single readings can be large; an effect the other way counts as inactive or inconclusive. Unless noted, on the % scale 0 is the no-effect control and ±100 the full control effect.

SMILES	HPGD inh	IMPase Li inh	12-hLO inh	PNC inhibitor	15-hLO-2 inh	IMPase cell inh
O=C(CNc1ccccc1)N/N=C/c1c[nH]c2ccccc12	0.126µM*	-2.0%	-0.6%	-119.3*	/	?
CC(=O)NC(=S)Nc1ccc(-c2nc3ccc(C)cc3s2)cc1	?	14.1µM*	-1.3%	14.3	-20.2%	-9.1
CCOc1cccc(NC(=O)CSc2nc(C)c3c(c2C#N)CCCC3)c1	?	3.98µM*	0.5%	30.8	-10.3%	?
CS(=O)(=O)Nc1ccc(C(=O)N2CCCCC2)cc1	14.1µM*	-3.3%[38.3 µM]	-1.1%	14.0	1.5%	-2.8
CCOC(=O)/C(=N/O)C1=NC(C)(C)Cc2cc(C)c(C)cc21	/	5.4%	/	/	/	/
Cc1cc(C)cc(CC(Cc2nc3ccccc3[nH]2)c2nc3ccccc3[nH]2)c1 (configuration not stated)	2.4%	21.0%[38.3 µM]	-24.9%	?	33.0%	3.9
COCCNC(=O)c1cc(-c2cccc(OC)c2)on1	25.1µM*	4.0%[38.3 µM]	0.8%	?	1.3%	6.8
CCCCC(=O)Nc1ccc(C(=O)N2CCN(C)CC2)cc1	14.1µM*	-2.3%	-3.9%	22.9	3.0%	-1.1
CCN1C(=O)C(O)(CC(=O)c2cccc(-n3cccc3)c2)c2ccccc21 (configuration not stated)	/	2.7%	/	/	/	/
O=C(NCC1CCCO1)c1nn2cccnc2c1Cl (configuration not stated)	25.1µM*	16.8%[38.3 µM]	-4.2%	-9.6	-1.8%	-12.6
CC(/C=N/NC(=O)c1sc(N)nc1C)=C\c1ccccc1	/	5.9%	/	/	/	/
COc1ccc(CCNC(=O)CN(C)S(=O)(=O)c2ccc(Br)s2)cc1OC	-2.7%	-0.8%	-4.8%	-82.6*	/	/
COc1cc(C(=O)N2CCN(c3ccc(C)cc3C)CC2)cc(OC)c1OC	-12.4%	6.4%	-4.0%	-119.3*	/	1.6
Cc1ccc(N2CC(C(=O)OCc3ccc([N+](=O)[O-])cc3)CC2=O)cc1 (configuration not stated)	25.1µM*	16.3%[38.3 µM]	-17.1%	-28.3	7.8%	5.1
O=C(NCC1CCCCC1)C1CCCN(C(=O)NC2CCCCC2)C1 (configuration not stated)	-20.8%	-8.3%[38.3 µM]	-2.9%	-17.8	2.3%	3.9
Cc1ccc(NC(=O)CSc2nc3ccccc3c3nc4ccccc4n23)cc1	-15.2%	8.1%[38.3 µM]	-3.0%	-107.5*	?	-19.5
CCOC(=O)c1ccc(NC(=O)CCSCCc2ccccn2)cc1	/	-7.8%	/	/	/	/
O=C(OCc1nnc(-c2ccccc2)o1)c1cc2ccccc2cc1O	/	10.2%	/	/	/	/
O=C(CSc1nc2ccccc2c(=O)n1Cc1ccccc1)NCc1ccco1	-22.7%	10µM*	4.3%	53.8	-12.6%	-20.5
COc1cccc(C(=O)CC2c3c(c(Br)c4c(c3OC)OCO4)CCN2C)c1 (configuration not stated)	?	5.9%	/	/	/	/
Nc1ccc(-c2ccc(N)c(O)c2)cc1O	-8.0%	9.0%	-6.0%	/	-23.1%	/
CCOC(=O)N1CCN(C(=O)c2ccc(OCC)cc2)CC1	/	-1.7%	/	/	/	/
COc1ccc(-c2c(C(C)=O)c(C)nc3sc4c(=O)[nH]nnc4c23)cc1	17.8µM*	-4.1%	-3.9%	26.5	/	/
O=C(N/N=C/c1c[nH]c2ccccc12)c1[nH]c2ccc(Br)cc2c1-c1ccccc1	?	11.6%	-8.0%	-112.3*	/	-0.5
COc1ccc(-c2nnc(CSc3nc4ccccc4c(=O)n3CC(C)C)o2)cc1OC	-24.0%	42.1%[38.3 µM]	-5.0%	-0.3	1.2%	11.1
SMILES	HPGD inh	IMPase Li inh	12-hLO inh	PNC inhibitor	15-hLO-2 inh	IMPase cell inh
O=C(O)c1c(-c2nccc3ccccc23)[nH]c(-c2ccccc2)c1S(=O)(=O)O	-11.7%	-5.2%	3.3%[11.4 µM]	/	-6.7%[11.4 µM]	/
COCCOC(=O)C1=C(C)NC(SCC(=O)NC(C)(C)C)=C(C#N)C1c1ccco1 (configuration not stated)	15.8µM*	-4.1%[38.3 µM]	3.3%	?	0.1%	2.5
O=C(CSC1CC(=O)N(CCc2ccccc2)C1=O)Nc1cccc(Cl)c1 (configuration not stated)	7.94µM*	-11.1%	-14.0%	-2.1	/	-0.9
CC(=NC1CCCCC1)C1=C(O)c2ccccc2C1=O	-13.2%	4.9%[38.3 µM]	-10.3%	34.5	15.8µM*	1.9
COc1cccc(NC(=O)C2CC(=O)N(c3ccc(Br)cc3)C2)c1 (configuration not stated)	/	/	/	/	/	1.5
CS(=O)(=O)N(Cc1ccc(C(=O)NCc2ccco2)cc1)c1ccccc1	28.2µM*	-7.4%[38.3 µM]	-7.5%	77.2	5.9%	3.0
CN(CC(=O)Nc1ccc(N2CCOCC2)cc1)Cc1cc(=O)n2ccsc2n1	/	-12.5%	/	/	/	/
COC(=O)c1c[nH]n2c(=O)c(Cl)c(C)nc12	-11.2%	-1.5%	-1.1%	-113.4*	/	/
Cc1ccc(S(=O)(=O)N2CCC(C(=O)OCc3ccc([N+](=O)[O-])cc3)CC2)cc1	-14.1%	16.8%	-3.8%	36.2	/	/
Cc1cccc(/C=N/n2c(-c3ccccn3)n[nH]c2=S)c1	/	/	0.7%	8.1	/	-22.1
Cc1cc2ncc(C(=O)Nc3ccsc3C(=O)O)c(C)n2n1	/	7.2%	/	/	/	/
Cc1ccc(S(=O)(=O)c2cc(OC(=O)c3ccco3)ccc2OC(=O)c2ccco2)cc1	-14.5%	-1.3%	3.1%	47.5	/	/
CCOC(=O)c1sc(=S)n(C)c1NC(=O)c1ccccc1C	10µM*	-2.9%	-0.2%	?	/	-0.7
O=C(CC1Sc2ncnn2C1=O)Nc1ccccc1 (configuration not stated)	15.8µM*	-19.5%[38.3 µM]	3.6%	-3.2	-8.1%	-2.8
O=C(NC(=S)Nc1nc2c(s1)CCCC2)c1ccc(C(=O)c2ccccc2)cc1	-22.9%	-5.7%	2.5%	-123.8*	/	/
Cc1ccc(-c2cc(-c3ccccc3)c3c(N)c(S(C)(=O)=O)sc3n2)cc1	?	10µM*	-9.1%	?	-14.9%	-23.1
O=C1c2ccccc2C(=O)N1Nc1ccccc1	-6.4%	0.2%[38.3 µM]	-9.3%	-106.0*	-9.2%	-4.8
O=C(Nc1ccc2oc(-c3cccnc3)nc2c1)c1ccc(Br)cc1	/	/	/	/	/	2.0
CCc1cc(C(=O)COc2ccccc2F)c(O)cc1O	31.6µM*	41.2%[38.3 µM]	-24.7%	37.0	4.9%	1.3
COc1ccc2c(CC(=O)Nc3ccc(OC)c(NS(=O)(=O)c4ccc(F)cc4)c3)coc2c1	-16.2%	10.6%[38.3 µM]	4.7%	-126.8*	-2.3%	0.4

High-throughput results from PubChem.
